Bioassay records from PubChem.
Compounds with a hit are over-represented: about 2.7% of the library has one in this group of screens.
PfG6PD inh = PfG6PD (Plasmodium falciparum) enzyme inhibition; PfGluPho enzyme, NADPH resazurin-diaphorase fluorescence; inhibition, % at 20 µM; 350,000 compounds, 0.78% hits; AID 504690;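 active = inhibition reaching at least a set limit at 20 µM in the primary screen, cut at about 59% in these data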;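 note: 0% = DMSO wells with substrate and 100% = DMSO wells lacking glucose-6-phosphate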
FAS-TE inh = blocks the thioesterase domain of human fatty acid synthase | P49327 | recombinant FAS-TE, OMFH fluorogenic substrate, fluorescence endpoint | inhibition, % at 15 µM | 360,000 compounds, 0.67% hits | AID 602261;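 active = compounds whose normalised, plate-corrected inhibition of enzyme fluorescence in the single-dose primary screen is 50% or more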;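 note: 0% = DMSO with enzyme and 100% = substrate without enzyme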
Neddylation inh = blocks human cullin neddylation | TR-FRET cullin neddylation, biochemical | AID 651699 | calls only at 25 µM | 360,000 compounds, 0.58% hits; in the data active = inhibition above about 36%
proKLK7 act = activates the human kallikrein-7 zymogen | P49862 | AID 652039 | purified proKLK7, EDANS-DABCYL substrate fluorescence; 100% is mature enzyme control, 0% vehicle | activation, % at 7 µM | 370,000 compounds, 0.9% hits;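 active = activation above the mean of all tested compounds plus 3 SD, computed per campaign excluding outliers beyond control limits, cut at about 13% in these data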
Target sequence (P49862 whole entry, looked up): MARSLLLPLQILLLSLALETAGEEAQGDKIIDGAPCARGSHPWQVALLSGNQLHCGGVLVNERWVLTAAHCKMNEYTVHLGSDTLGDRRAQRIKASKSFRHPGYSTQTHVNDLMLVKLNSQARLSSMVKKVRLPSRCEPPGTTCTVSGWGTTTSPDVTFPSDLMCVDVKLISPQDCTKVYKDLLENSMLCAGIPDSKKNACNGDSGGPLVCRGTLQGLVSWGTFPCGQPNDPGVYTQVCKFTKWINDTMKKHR
Neddyl inh conf = confirmation of human cullin neddylation inhibitors. shares compounds with Neddylation inh. TR-FRET cullin neddylation biochemical assay. calls only at 25 µM. 1,800 compounds, 13% hits; in the data active = inhibition above about 40%;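 note: neddylation substrate is the cullin 1 ring ligase complex with SKP2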
Active calls of the source: *; i = inactive; nt = no result shown; + = active, no number.

SMILES	PfG6PD inh	FAS-TE inh	Neddylation inh	proKLK7 act	Neddyl inh conf
CCOC(=O)C1=C(C)NC(C)=C(C(=O)OCC)C1c1cccc([N+](=O)[O-])c1	6	22	i	0	nt
O=C1c2ccccc2NC(c2ccco2)N1O (stereo unspecified)	-27	-4	i	0	nt
O=C(NCCCN1CCCC1=O)c1c(O)nc2ccccn2c1=O	13	-3	+	6	i
Cc1ccc(Cn2c(=N)n(CC(=O)c3ccccc3)c3ccccc32)cc1	28	64*	i	0	nt
CC(=O)Nc1ccc(NC(=O)c2cc(-c3ccc(C)cc3O)n[nH]2)cc1	-14	-5	+	0	+
Cc1[nH]c2ccc(C(=O)OCC(=O)Nc3cccc(S(N)(=O)=O)c3)cc2c1C	3	5	+	0	i
CCOC(=O)C(=CNc1ccc(O)c(C(=O)OC)c1)C(=O)OCC	-9	3	+	4	i
CCOC(=O)C1CCCN(c2nc3ccccc3nc2NS(=O)(=O)c2ccc(C)cc2)C1 (stereo unspecified)	-11	5	+	1	+
CC(C)NC(=O)N[C@@H]1C[C@@H]2O[C@@H](CO)CC[C@@H]2O[C@@H]1CCc1ccc(-c2ccccc2F)cc1	nt	nt	nt	1	nt
CC(C)[C@H](NC(=O)CC1CCCC1)C(=O)N1CCC[C@H]1C(=O)NCCc1ccccc1Cl	nt	nt	nt	1	nt
CCOC(=O)N1CCN(C(=O)C[C@H]2C[C@@]3(C(=O)OC)C(=C[C@H](COCc4ccccc4)O[C@@H]3C)N(Cc3ccc(Cl)cc3Cl)C2=O)CC1	nt	nt	nt	1	nt
COc1ccc(-n2ncc3c(NCCCN4CCOCC4)ncnc32)cc1	7	-6	+	0	i
O=C(c1cc2c(=O)n3ccccc3nc2s1)N1CCN(c2cccc(Cl)c2)CC1	3	31	nt	-1	nt
COc1ccc(/C=C/C(=O)NCc2ccc3c(c2)OCO3)cc1OC	-8	0	+	1	i
CCCN1c2cccc3cccc(c23)S1(=O)=O	18	7	+	0	nt
COc1ccc(C)cc1N(C(=O)c1snc(C(N)=O)c1N)C(C(=O)NC1CCCC1)c1ccc(F)cc1 (stereo unspecified)	27	11	+	0	nt
CCCC(C(=O)NCCC(C)C)N(Cc1ccccc1)C(=O)c1snc(C(N)=O)c1N (stereo unspecified)	0	10	+	1	i
c1ccc(Nc2cccc3c(Nc4ccccc4)cccc23)cc1	14	32	+	-9	+
O=C(NCc1cccc(F)c1)c1cccc2c1C(=O)c1ccc(N3CCCC3)cc1S2(=O)=O	6	-119	i	nt	nt
CC1=CC(c2ccc(Cl)cc2)n2ncnc2N1 (stereo unspecified)	-8	-11	+	0	i
COc1ccc(/C=C2/CN(Cc3ccc(OC)cc3OC)C3=N[C@H](c4ccccc4)CC(=O)N32)cc1	nt	nt	nt	-2	nt
CCc1cc2c(=O)n(-c3ccccc3)c(SCC(N)=O)nc2s1	-5	-6	i	-1	nt
Cc1c(/C=C(\CC(=O)O)c2nc3ccccc3s2)cc(C#N)n1C	-12	1	+	-1	nt
CC(C)(C)c1ccc(NC(=O)C2CCCN(c3cnccn3)C2)cc1 (stereo unspecified)	47	3	+	0	i
Cc1nnc(N/N=C/c2ccccc2O)n1N	32	-3	i	0	nt
SMILES	PfG6PD inh	FAS-TE inh	Neddylation inh	proKLK7 act	Neddyl inh conf
COc1ccc(CC2C(=O)NC(C)C(=O)N(C)C3Cc4ccc(cc4)Oc4cc(ccc4O)CC(C(=O)NC(C)C(=O)NC(C)C(=O)N2C)N(C)C3=O)cc1 (stereo unspecified)	13	-9	i	0	nt
O=C(O)c1cccc(Nc2c3ccccc3nc3ccccc23)c1	3	-2	+	6	i
NS(=O)(=O)c1ccc(NC(=O)CSc2nc3ccccc3c(=O)n2-c2ccc(Br)cc2)cc1	nt	nt	nt	0	nt
O=S(=O)(Nc1nc2ccccc2nc1NCC1CCCO1)c1ccccc1 (stereo unspecified)	-7	-4	+	3	i
Cc1ccc(S(=O)(=O)N2CCC(c3nc4ccccc4o3)CC2)s1	nt	nt	nt	0	nt
O=C1CCC/C(=N\NC(=O)c2ccc(CSc3cccc4cccnc34)cc2)C1	4	-10	+	-6	i
O=C1CS/C(=N\N=C\c2ccco2)N1c1ccccc1	-3	-4	+	-1	i
COC(=O)C1CCN(Cc2cn(-c3ccccc3)nc2-c2ccc3c(c2)OCO3)CC1	8	20	+	0	i
O=C(CN1C(=O)NC2(CCCCC2)C1=O)Nc1cc(C(F)(F)F)ccc1N1CCCC1	17	4	i	0	nt
O=S1(=O)c2cccc3cccc(c23)N1CCBr	45	13	+	10	i
CC(=O)c1cc(-c2cnn(Cc3ccccc3)c2)c(=O)n2c1CCC2	nt	nt	nt	0	nt
